Data on 15 compounds can be found in PubChem BioAssay (Tox21).

Values joined by “and” are separate entries in the source; they are usually repeats but may differ in a detail not shown here. Equal values may be shown once. Inconclusive results are not listed. Where a structure was tested more than once in an assay, its records may differ in their call. Active and inactive are the calls of the source. Calls follow the shape of the dose curve; as a rule, active = well fitted curve in the direction sought with a large enough effect in the repeat runs; inconclusive = weak or mixed curves; inactive = no such curve, though single readings can be large; an effect the other way counts as inactive or inconclusive. Residues, ends and D or L forms follow the SMILES beside them.

Assay [1] in a line: Human pregnane X receptor (PXR) small molecule agonists, qHTS cell viability counter screen (AID 1346977). Also: nearly all actives have a fitted effect of over 50% in size. Also: potency is read from the fitted curve at half-maximal effect. In short, it runs like this: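 HepG2 cells stably carrying the PXR-Luc reporter are cultured with 5% charcoal-stripped FBS and treated with compounds for 24hr. CellTiter-Fluor is added at 23hr and fluorescence is read after 1hr.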
(qHTS replaces the single test concentration by a dilution series.)

A short description of assay [2]: Caspase-3/7 induction in HepG2 cells by small molecules, qHTS assay (AID 1346978). Also: nearly all actives have a fitted effect of over 15% in size. Also: potency is read from the fitted curve at half-maximal effect. An outline of the steps:
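Caspase-3/7 induction was measured by Caspase-Glo 3/7 luminescence (30 min, room temperature) after a 17 hr compound exposure of wild-type HepG2 cells seeded at 2,000 per well and pre-incubated 5 hr.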

Assay [3] can be described thus: Caspase-3/7 induction in CHO-K1 cells by small molecules, qHTS cell viability counter screen (AID 1346979). Also: nearly all actives have a fitted effect of over 35% in size. Also: potency is read from the fitted curve at half-maximal effect. An outline of the steps:
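Seeding: 1,500 CHO-K1 cells/well. Rest: 5hr, 37C. Treatment: compounds in DMSO, 16hr. Read: CellTiter-Fluor, 1hr, fluorescence.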

Assay [4] in a line: Caspase-3/7 induction in CHO-K1 cells by small molecules, qHTS assay (AID 1346980). Also: nearly all actives have a fitted effect of over 15% in size. In short, it runs like this: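 Luminescent Caspase-Glo 3/7 read (30min, room temperature) quantified apoptosis induction. Cells were wild-type CHO-K1, treated with compound for 17hr at 37 C and 5% CO2.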
Assay [5] is described as follows: Caspase-3/7 induction in HepG2 cells by small molecules, qHTS cell viability counter screen (AID 1346981). Also: nearly all actives have a fitted effect of over 30% in size. Also: potency is read from the fitted curve at half-maximal effect. In short, it runs like this: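 HepG2, WT, 2,000 cells/well; 5 hr pre-incubation 37 C/5% CO2; compound pin-transferred from DMSO; 16 hr exposure; CellTiter-Fluor, 1 hr; fluorescence read.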
Assay [6] deals with Nuclear receptor subfamily 1 group I member 2 (Rattus norvegicus) (UniProt Q9R1A7). In words: Rat pregnane X receptor (rPXR) activation by small molecules, qHTS assay (AID 1346983). Also: nearly all actives have a fitted effect of over 20% in size. As to conditions: rPXR luciferase reporter cells, One-Glo luminescence, 24 h; stronger effect = higher value. An outline of the steps: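 Luminescent readout (One-Glo luciferase, 30 min room temperature) followed 24 hr compound treatment at 37 C of rPXR cells plated 2,000 per well and preincubated 5hr; qHTS format with compounds delivered in DMSO.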

In assay [7] the target is Nuclear receptor subfamily 1 group I member 2 (Homo sapiens) (UniProt O75469). Description: Human pregnane X receptor (PXR) activation by small molecules, qHTS assay (AID 1346985). Also: nearly all actives have a fitted effect of over 40% in size. In short, it runs like this:
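DPX-2 cells (HepG2 co-transfected with a PXR response element and a CYP3A4-promoter luciferase construct) were seeded at 2,000 per well, rested 5 hr at 37C, then exposed to DMSO-dissolved compounds for 24 hr. Activation was read as luciferase luminescence.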

In assay [8] the target is Cytochrome P450 2D6 (Homo sapiens) (UniProt P10635). In words: Cytochrome P450 Family 2 Subfamily D Member 6 (CYP2D6) small molecule antagonists: luciferase reporter qHTS assay (AID 1671196). Also: nearly all actives have a fitted effect of over 50% in size. Also: potency is read from the fitted curve at half-maximal effect. An outline of the steps:
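Read-out is luminescence from luciferin formed by CYP2D6 turnover of a proluciferin substrate, recorded as relative luminescence units. Reactions ran 1 h at room temperature after NADPH regeneration solution was added.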
For orientation: Reporter assays use an easily measured gene product as a stand-in for the process of interest.

The target of assay [9] is Cytochrome P450 2C19 (Homo sapiens) (UniProt P33261). In words: Cytochrome P450 Family 2 Subfamily C Member 19 (CYP2C19) small molecule antagonists: luciferase reporter qHTS assay (AID 1671197). Also: nearly all actives have a fitted effect of over 65% in size. Also: potency is read from the fitted curve at half-maximal effect. In short, it runs like this:
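Enzyme-substrate mix with proluciferin substrate (P450-Glo CYP2C19 system) preincubated with compounds 10 min at room temperature; NADPH regeneration solution added, 37C for 1 h; detection reagent stops reaction, luminescence read after 20 min. Ketoconazole positive control.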

The target of assay [10] is Cytochrome P450 2C9 (Homo sapiens) (UniProt P11712). In words: Cytochrome P450 Family 2 Subfamily C Member 9 (CYP2C9) small molecule antagonists: luciferase reporter qHTS assay (AID 1671198). Also: nearly all actives have a fitted effect of over 50% in size. Also: potency is read from the fitted curve at half-maximal effect. An outline of the steps: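 Enzyme-substrate mix preincubated with compound 10 min at room temperature; reaction started with NADPH regeneration solution, 1 h 37C. Luminescent luciferin product read after 20 min detection reagent.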

Assay [11] addresses Voltage-gated inwardly rectifying potassium channel KCNH2 (Homo sapiens) (UniProt Q12809). In words: Human Ether-a-go-go-Related Gene (hERG) channel small molecule antagonists: fluorescence cell-based qHTS assay (AID 1671200).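 Also: hERG-expressing U2OS cells given a thallium stimulus after FluxOR II dye loading; series mostly up to about 77 µM; nearly all actives have a fitted effect of over 50% in size.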 An outline of the steps: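 First, 1000 cells per well are seeded and cultured overnight at 37 C. Next, FluxOR II dye is loaded for 1 h at room temperature, protected from light. After 10 more minutes, stimulus is added and fluorescence is read.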
For orientation: Block of hERG is tested as a sign of cardiac risk.

The target in assay [12] is Nuclear receptor subfamily 1 group I member 2 (Homo sapiens) (UniProt O75469). In words: Human pregnane X receptor (PXR) small molecule agonists, qHTS assay (AID 1346982). Also: nearly all actives have a fitted effect of over 35% in size. Also: potency is read from the fitted curve at half-maximal effect. In short, it runs like this: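 Luciferase signal from ONE-Glo (30 min, room temperature) measured activation of hPXR-driven CYP3A4 reporter expression in PXR-Luc HepG2 cells treated with compounds for 24 hr at 37 C.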

Assay [13] shares this target. Description: CYP3A4 induction through human pregnane X receptor (PXR) by small molecules, qHTS assay (AID 1346984). Also: nearly all actives have a fitted effect of over 40% in size. An outline of the steps: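 Luminescence readout: luciferase signal after One-Glo (30 min, room temperature), following 3 h at 37C with 3uM final Luciferin-IPA P450 substrate. Cells were DPX-2 (HepG2, PXR/CYP3A4-luc co-transfected) dosed for 24 h.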
The target in assay [14] is Cytochrome P450 3A4 (Homo sapiens) (UniProt P08684). Description: Cytochrome P450 Family 3 Subfamily A Member 4 (CYP3A4) small molecule antagonists: luciferase reporter qHTS assay (AID 1671201). Also: nearly all actives have a fitted effect of over 50% in size. Also: potency is read from the fitted curve at half-maximal effect. An outline of the steps: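 Enzyme and proluciferin substrate are mixed with test chemicals for 10 min, then NADPH regeneration system drives turnover for 1 h at room temperature. A detection reagent halts the reaction; luminescence after 20 min gives relative activity.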

The target of assay [15] is Cytochrome P450 1A2 (Homo sapiens) (UniProt P05177). In words: Cytochrome P450 Family 1 Subfamily A Member 2 (CYP1A2) small molecule antagonists: luciferase reporter qHTS assay (AID 1671199). Also: nearly all actives have a fitted effect of over 50% in size. Also: potency is read from the fitted curve at half-maximal effect. In short, it runs like this: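 P450-Glo CYP1A2, 1536-well qHTS: enzyme/proluciferin substrate + cpd (DMSO), 10 min RT; NADPH regen, 1 h RT; detection reagent, 20 min; luminescence, RLU.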
% is scaled to controls: 0 for no effect and ±100 for the full control effect.

Chain of Nuclear receptor subfamily 1 group I member 2 (Homo sapiens) (O75469 whole entry, looked up): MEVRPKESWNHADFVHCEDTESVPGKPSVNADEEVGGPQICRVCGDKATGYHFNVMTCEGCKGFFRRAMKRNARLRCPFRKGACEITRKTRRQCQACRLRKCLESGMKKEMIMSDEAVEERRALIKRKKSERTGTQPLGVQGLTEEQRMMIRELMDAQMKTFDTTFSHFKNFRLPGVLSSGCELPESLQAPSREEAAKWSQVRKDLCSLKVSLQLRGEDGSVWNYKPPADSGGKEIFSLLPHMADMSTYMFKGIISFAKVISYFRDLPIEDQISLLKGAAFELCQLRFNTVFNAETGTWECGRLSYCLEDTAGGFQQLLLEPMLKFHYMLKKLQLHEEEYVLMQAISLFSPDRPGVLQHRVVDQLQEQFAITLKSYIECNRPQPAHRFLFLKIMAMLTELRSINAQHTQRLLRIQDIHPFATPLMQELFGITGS
Chain of Cytochrome P450 3A4 (Homo sapiens) (P08684 whole entry, looked up): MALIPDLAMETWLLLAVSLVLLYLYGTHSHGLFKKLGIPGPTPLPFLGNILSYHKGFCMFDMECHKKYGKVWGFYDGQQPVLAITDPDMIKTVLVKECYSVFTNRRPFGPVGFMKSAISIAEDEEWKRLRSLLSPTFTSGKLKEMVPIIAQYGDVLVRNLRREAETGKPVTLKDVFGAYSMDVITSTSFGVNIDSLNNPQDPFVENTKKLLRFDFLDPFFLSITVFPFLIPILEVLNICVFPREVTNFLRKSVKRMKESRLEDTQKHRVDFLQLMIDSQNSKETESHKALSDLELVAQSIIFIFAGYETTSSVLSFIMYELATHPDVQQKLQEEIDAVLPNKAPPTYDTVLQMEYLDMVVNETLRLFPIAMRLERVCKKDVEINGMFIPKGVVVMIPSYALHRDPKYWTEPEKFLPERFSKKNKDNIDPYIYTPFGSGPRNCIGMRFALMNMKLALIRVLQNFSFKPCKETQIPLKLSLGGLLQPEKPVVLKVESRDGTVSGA
Chain of Cytochrome P450 2C19 (Homo sapiens) (P33261 whole entry, looked up): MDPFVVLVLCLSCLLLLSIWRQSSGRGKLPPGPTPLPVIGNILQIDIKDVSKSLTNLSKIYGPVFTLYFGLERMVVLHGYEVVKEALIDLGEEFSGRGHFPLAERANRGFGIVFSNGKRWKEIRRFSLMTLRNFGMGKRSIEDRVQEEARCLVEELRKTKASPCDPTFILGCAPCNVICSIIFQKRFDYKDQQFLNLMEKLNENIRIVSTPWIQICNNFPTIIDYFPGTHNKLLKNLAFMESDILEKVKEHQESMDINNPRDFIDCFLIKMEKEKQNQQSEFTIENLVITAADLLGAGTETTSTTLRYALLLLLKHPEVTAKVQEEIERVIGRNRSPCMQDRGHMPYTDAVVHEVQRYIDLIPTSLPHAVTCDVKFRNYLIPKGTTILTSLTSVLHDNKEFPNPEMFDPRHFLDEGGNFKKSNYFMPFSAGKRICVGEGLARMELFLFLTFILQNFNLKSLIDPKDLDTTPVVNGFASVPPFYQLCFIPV
Chain of Cytochrome P450 1A2 (Homo sapiens) (P05177 whole entry, looked up): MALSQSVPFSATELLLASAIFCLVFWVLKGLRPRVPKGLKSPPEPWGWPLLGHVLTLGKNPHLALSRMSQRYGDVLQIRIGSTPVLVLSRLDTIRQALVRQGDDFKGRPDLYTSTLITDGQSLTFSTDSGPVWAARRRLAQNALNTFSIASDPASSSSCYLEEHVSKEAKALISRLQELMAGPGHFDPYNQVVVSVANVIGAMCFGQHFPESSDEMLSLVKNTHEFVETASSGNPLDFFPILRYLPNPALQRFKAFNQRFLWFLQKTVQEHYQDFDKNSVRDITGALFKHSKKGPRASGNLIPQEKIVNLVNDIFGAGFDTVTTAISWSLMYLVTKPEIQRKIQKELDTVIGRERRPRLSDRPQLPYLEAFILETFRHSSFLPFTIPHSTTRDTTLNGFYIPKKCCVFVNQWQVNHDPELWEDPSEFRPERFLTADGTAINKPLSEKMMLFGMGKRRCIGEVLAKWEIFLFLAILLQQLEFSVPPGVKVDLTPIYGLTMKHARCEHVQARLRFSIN
Chain of Cytochrome P450 2D6 (Homo sapiens) (P10635 whole entry, looked up): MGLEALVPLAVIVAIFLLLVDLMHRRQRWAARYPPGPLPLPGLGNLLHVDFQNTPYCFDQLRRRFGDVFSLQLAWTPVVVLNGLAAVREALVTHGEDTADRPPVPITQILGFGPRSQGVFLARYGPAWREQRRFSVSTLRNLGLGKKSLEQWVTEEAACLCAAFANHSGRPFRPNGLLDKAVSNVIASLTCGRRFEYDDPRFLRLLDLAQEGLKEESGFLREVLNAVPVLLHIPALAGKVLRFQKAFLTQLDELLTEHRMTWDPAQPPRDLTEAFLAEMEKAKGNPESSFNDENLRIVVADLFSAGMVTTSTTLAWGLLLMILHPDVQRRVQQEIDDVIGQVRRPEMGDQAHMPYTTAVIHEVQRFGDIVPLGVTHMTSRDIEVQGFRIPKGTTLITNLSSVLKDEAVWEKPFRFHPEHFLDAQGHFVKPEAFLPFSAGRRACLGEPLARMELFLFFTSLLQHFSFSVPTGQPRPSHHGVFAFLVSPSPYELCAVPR
Chain of Voltage-gated inwardly rectifying potassium channel KCNH2 (Homo sapiens) (Q12809 whole entry, looked up): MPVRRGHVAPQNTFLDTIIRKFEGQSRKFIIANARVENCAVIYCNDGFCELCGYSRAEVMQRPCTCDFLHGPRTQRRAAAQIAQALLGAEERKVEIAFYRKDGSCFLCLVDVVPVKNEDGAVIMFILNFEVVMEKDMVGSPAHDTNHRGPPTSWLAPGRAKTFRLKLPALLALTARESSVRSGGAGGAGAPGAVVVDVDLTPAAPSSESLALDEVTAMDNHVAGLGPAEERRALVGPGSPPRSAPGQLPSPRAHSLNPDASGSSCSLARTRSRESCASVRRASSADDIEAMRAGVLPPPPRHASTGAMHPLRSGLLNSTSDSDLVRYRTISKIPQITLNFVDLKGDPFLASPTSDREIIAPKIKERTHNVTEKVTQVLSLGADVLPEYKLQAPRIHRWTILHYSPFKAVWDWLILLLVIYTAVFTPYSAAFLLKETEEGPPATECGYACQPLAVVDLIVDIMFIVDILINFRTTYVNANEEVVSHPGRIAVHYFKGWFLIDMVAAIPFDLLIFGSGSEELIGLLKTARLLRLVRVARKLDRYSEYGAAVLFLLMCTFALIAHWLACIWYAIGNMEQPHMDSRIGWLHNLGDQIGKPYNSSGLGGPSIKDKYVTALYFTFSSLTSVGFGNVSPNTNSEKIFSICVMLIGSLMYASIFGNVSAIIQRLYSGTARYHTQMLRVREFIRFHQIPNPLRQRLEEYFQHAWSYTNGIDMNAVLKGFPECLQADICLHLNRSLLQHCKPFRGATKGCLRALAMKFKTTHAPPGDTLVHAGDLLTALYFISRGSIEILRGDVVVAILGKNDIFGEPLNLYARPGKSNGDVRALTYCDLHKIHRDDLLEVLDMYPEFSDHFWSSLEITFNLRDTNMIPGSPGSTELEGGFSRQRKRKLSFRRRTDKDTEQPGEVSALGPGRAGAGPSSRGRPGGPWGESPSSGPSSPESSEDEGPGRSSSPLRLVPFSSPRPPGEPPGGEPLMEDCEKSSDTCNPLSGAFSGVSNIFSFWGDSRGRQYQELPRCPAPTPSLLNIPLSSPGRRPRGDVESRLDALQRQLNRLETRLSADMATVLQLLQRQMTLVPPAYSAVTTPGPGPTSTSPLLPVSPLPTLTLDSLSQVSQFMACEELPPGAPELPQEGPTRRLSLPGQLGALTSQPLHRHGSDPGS
Chain of Nuclear receptor subfamily 1 group I member 2 (Rattus norvegicus) (Q9R1A7 whole entry, looked up): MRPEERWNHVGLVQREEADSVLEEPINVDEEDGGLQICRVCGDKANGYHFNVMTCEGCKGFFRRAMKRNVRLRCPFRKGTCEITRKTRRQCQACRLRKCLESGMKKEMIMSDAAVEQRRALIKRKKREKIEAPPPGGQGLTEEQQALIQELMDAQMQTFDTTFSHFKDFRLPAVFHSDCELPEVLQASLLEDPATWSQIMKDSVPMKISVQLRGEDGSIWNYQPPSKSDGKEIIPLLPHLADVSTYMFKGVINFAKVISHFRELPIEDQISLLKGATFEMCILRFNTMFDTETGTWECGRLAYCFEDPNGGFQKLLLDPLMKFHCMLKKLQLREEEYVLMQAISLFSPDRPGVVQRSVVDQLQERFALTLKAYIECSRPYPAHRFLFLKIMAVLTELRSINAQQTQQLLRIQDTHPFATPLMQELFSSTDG
Chain of Cytochrome P450 2C9 (Homo sapiens) (P11712 whole entry, looked up): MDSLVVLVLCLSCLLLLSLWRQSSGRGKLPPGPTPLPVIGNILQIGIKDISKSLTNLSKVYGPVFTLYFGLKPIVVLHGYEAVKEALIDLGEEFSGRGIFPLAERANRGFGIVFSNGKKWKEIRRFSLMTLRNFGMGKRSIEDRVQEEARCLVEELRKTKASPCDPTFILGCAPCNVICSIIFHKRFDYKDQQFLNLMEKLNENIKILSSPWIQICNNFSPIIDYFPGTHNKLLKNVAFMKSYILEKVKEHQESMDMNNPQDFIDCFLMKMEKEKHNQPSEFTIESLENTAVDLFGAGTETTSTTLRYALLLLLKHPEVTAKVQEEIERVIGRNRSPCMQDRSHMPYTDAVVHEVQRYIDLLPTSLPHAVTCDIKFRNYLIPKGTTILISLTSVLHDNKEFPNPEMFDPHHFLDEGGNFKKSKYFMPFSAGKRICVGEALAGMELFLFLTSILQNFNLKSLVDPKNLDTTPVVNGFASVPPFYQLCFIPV

As to `Cn1cc[nH]c1=S`, the Potency result in [1], in assay [2], in assay [3], in assay [5], in assay [7] and in assay [8] was “inactive” each time. Further, the Potency entry in assay [9] is “inactive”. For the same compound, the outcome in assay [4] and in [11] was inactive. In addition, the max activation in assay [6] is -0.0972% (inactive). For the same compound, the Potency entry in assay [10] is “inactive and 71 µM (active)”.
As for `CCOc1ccc(NC(=O)CC(C)O)cc1` (centres undefined), the Potency entry in assay [1], in assay [2], in assay [3], in assay [5], in assay [12] and in [7] was “inactive” each time. In addition, the Potency result in assay [9], in [10] and in [14] was “inactive” in each case. Besides, the call in [4], in [13] and in [11] was inactive. For the same compound, the max activation in [6] was 0.554% (inactive). In addition, in assay [8], the Potency was 32.1 µM (active) and inactive.
Take `Cc1cc(=O)n(-c2ccccc2)n1C`: the Potency result in [1], in assay [2], in [3], in [5], in [12] and in assay [8] was “inactive” throughout. For the same compound, the Potency entry in assay [9], in assay [15] and in assay [14] was “inactive” in each case. Moreover, the outcome in assay [4] and in assay [11] was inactive.
For `CC(=O)OCC(COC(C)=O)OC(C)=O`, the Potency entry in assay [1], in assay [2], in [3], in assay [5], in [7] and in assay [8] was “inactive” each time. Moreover, the Potency entry in assay [9], in [10] and in assay [14] was “inactive” throughout. Also, the compound was called inactive in [4], in assay [13] and in assay [11]. In addition, the Potency entry in assay [12] was “inactive and 4.33 µM (active)”; in assay [15], 62.5 µM (active) and inactive. In addition, the max activation in assay [6] was 3.67% (inactive).
`COc1c2occc2cc2ccc(=O)oc12`: the Potency entry in [1], in [2], in assay [3] and in assay [5] was “inactive” in each case. Besides, the compound was called inactive in assay [4] and in [11]. In addition, the Potency in assay [12] was 61.5 µM (active) and 48.6 µM (active); in [10], 5.06 µM (active) and 10 µM (active) and 4.9 µM (active).
`CC1(C)[C@@H]2CC[C@@]1(C)C(=O)C2`: the Potency entry in [1], in assay [2], in assay [3], in [5], in assay [12] and in [7] was “inactive” each time. Further, the Potency result in assay [8], in assay [9], in assay [10], in [15] and in [14] was “inactive” throughout. In assay [6], the max activation is -1.13% (inactive). Also, the result in [13] and in [11] was inactive.
As to `Cc1noc(NS(=O)(=O)c2ccc(N)cc2)c1C`, the Potency entry in assay [1], in assay [2], in assay [3], in [5], in assay [12] and in assay [8] was “inactive” in each case. Moreover, the Potency entry in assay [9], in assay [10], in assay [15] and in assay [14] was “inactive” each time. Besides, the result in assay [4] and in assay [11] was inactive.
`O=C(O)c1[nH]n(-c2ccc(S(=O)(=O)O)cc2)c(=O)c1N=Nc1ccc(S(=O)(=O)O)cc1`: the Potency in assay [1] is 39.8 µM (active) and 45.4 µM (active); in [3], 29.8 µM (active) and 48.7 µM (active) and 45.4 µM (active); in assay [5], 29.8 µM (active) and 27.4 µM (active) and 50.9 µM (active); in assay [9] it was “inactive and 79.9 µM (active) and 29.6 µM (active)”; in assay [10], “inactive and 18.7 µM (active)”. The Potency result in [2], in [12], in [8], in assay [15] and in assay [14] was “inactive” in each case. Also, the result in assay [4] and in assay [11] was inactive.
As for `CC(O)CO` (centres undefined), the Potency entry in assay [1], in assay [2], in assay [3], in assay [5], in assay [12] and in assay [7] was “inactive” in each case. Moreover, the Potency entry in [9], in assay [10] and in assay [15] was “inactive” each time. Further, in assay [6], the max activation is 1.42% (inactive). For the same compound, the compound was classed as inactive in assay [13] and in [11]. Also, the Potency result in assay [8] is “inactive and 1.56 µM (active)”; in assay [14], 27.2 µM (active) and inactive.
`CCCCCCCCCCCCCCCC(=O)O`: the Potency entry in [1], in [2], in assay [3], in assay [5], in assay [12] and in assay [7] was “inactive” each time. Besides, the Potency entry in [8], in [10] and in assay [14] was “inactive” throughout. Besides, the outcome in [4], in assay [13] and in assay [11] was inactive. The Potency in [9] was 80.5 µM (active) and inactive; in assay [15] it was 39.9 µM (active) and inactive.
For `COC(=O)[C@H](Cc1ccccc1)NC(=O)[C@@H](N)CC(=O)O` (H-Asp-Phe-OMe), the Potency entry in assay [1], in assay [2], in [3], in assay [5], in [12] and in [7] was “inactive” throughout. In addition, the Potency result in assay [8], in assay [9], in assay [10], in assay [15] and in assay [14] was “inactive” throughout. Also, the compound was classed as inactive in assay [4], in assay [13] and in assay [11]. Moreover, in assay [6], the max activation was -3.24% (inactive) and -1.16% (inactive).
`O=C(c1ccccc1)c1ccccc1`: the Potency entry in assay [1], in [2], in assay [3] and in assay [5] was “inactive” in each case.
On to `CC(C)[C@@H]1CC[C@@H](C)C[C@H]1O`, for which the Potency result in [1], in [3], in assay [5], in assay [7], in assay [8] and in assay [9] was “inactive” throughout. In addition, the Potency entry in assay [10], in assay [15] and in assay [14] was “inactive” in each case. The Potency is 69.5 µM (active) and inactive in assay [2]; 31 µM (active) and inactive in assay [12]. The compound was called inactive in assay [4], in assay [13] and in assay [11]. In addition, the max activation in assay [6] is -1.21% (inactive).
Regarding `CC(O)C(=O)O` (centres undefined), the Potency result in assay [1], in assay [2], in assay [3], in assay [5], in assay [12] and in assay [7] was “inactive” throughout. Moreover, the Potency entry in [10] and in assay [14] was “inactive” in each case. Also, the max activation in assay [6] is -1.38% (inactive). In addition, the compound was classed as inactive in [13] and in [11]. Also, the Potency entry in [8] was “inactive and 11 µM (active)”; in assay [9], “inactive and 81.1 µM (active)”; in assay [15], “inactive and 24.5 µM (active)”.
As to `CCCCC1C(=O)N(c2ccccc2)N(c2ccccc2)C1=O`, the Potency result in [1], in [2], in assay [3], in [5], in [8] and in [15] was “inactive” each time. Besides, the result in [4] and in assay [11] was inactive. Further, the Potency in [12] was 27.1 µM (active) and 24.3 µM (active); in assay [9], 5.6 µM (active) and 25.2 µM (active); in assay [10] it was 9.96 µM (active) and 31.7 µM (active) and 17.4 µM (active).
